Measurements published in PubChem BioAssay (NCATS).
Several values for one entry are separate records, joined by “and”; a condition that tells them apart may be missing. Identical values can stand only once. Records with an inconclusive call do not appear. Activity calls are given as the source filed them. Unless noted, calls come from the whole dose curve; as a rule, active = well fitted curve in the direction sought with a large enough effect; inconclusive = small, poorly fitted or top-dose-only effect, or another doubt; inactive = no such curve, though single readings can be large; an effect the other way counts as inactive or inconclusive.

Tests used:
[1] = qHTS for small molecule inhibitors of Yes1 kinase: Counter Assay (AID 686950); settings: series mostly up to 76.9 µM;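 note: no kinase present so only ADP-Glo detection of a fixed ADP amount is tested; luminescence from ADP-Glo reporting ADP in a fixed ATP and ADP mixture; 0% = DMSO wells with ATP plus ADP and -100% = ATP-only wells without ADP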
How it was run: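 No kinase present; 0.08 mM ATP + 0.02 mM ADP in 50 mM Tris pH 7.5, 10 mM MgCl2, 150 mM NaCl, 1 mM DTT; 20 min compound preincubation, 60 min RT, ADP-Glo luminescence, normalized to ATP/ADP (max) and ATP-only (min).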

[2] = target: Arylsulfatase A (Homo sapiens) (UniProt P15289); assay: qHTS screen for enhancers of Arylsulfatase A (ASA1): LOPAC Validation Assay (AID 720538); settings: ASA enzyme activity, LOPAC qHTS enhancer assay; series mostly up to 57.5 µM
Sequence of Arylsulfatase A (Homo sapiens) (P15289 whole entry, looked up): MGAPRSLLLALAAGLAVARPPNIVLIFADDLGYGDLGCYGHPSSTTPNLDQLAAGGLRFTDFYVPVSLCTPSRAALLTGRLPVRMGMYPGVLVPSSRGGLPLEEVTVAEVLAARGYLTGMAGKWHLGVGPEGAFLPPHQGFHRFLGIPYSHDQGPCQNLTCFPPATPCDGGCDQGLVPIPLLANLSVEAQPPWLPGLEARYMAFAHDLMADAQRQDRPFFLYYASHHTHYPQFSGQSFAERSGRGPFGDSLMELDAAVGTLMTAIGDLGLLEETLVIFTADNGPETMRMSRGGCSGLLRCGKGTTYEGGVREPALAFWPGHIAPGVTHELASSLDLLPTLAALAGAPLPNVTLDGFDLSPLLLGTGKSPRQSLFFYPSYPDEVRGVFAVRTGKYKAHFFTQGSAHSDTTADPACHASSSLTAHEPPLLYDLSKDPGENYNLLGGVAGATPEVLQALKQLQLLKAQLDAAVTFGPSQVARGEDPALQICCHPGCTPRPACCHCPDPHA
How it was run: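 MLD patient fibroblasts (SV40, ASA-I179S), 1536-well; adhere 6 hrs; cpd 48h, 37 degree C, 5% CO2; pNCS 0.5mM final in lysis buffer, 14h RT; stop 1N NaOH final; fluor. Ex525/Em598.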

[3] = qHTS for compounds that reverse cellular toxicity of Amyloid beta (A-beta) peptide in yeast: LOPAC Validation Assay (AID 720559); settings: yeast expressing A-beta; series mostly up to 46.1 µM;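 note: plate controls were DMSO for no effect and equimolar ferric chloride plus clioquinol rescue for full effect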
How it was run: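 Medium dispensed, compounds pinned, A-beta yeast suspension added; plates held at 30 C for 48 hr; absorbance measured at 600 nm to gauge growth; values scaled between DMSO and FeCl3/clioquinol (equimolar) controls.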

[4] = qHTS for Activators of Parkin Expression: LOPAC Validation Assay (NLuc Reporter) (AID 720572; note: potency is the fitted concentration of half-maximal effect); settings: Parkin promoter NanoLuc reporter cells, luminescence; series mostly up to 46.1 µM
How it was run: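 NLuc signal, read 10 min after reagent and following a prior FLuc read, is normalized to DMSO (0) and positive controls (100%). Cells: neuronal Parkin-promoter coincidence reporter line; compounds tested 7-point, 24 h, 37 C, 5% CO2.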

[5] = qHTS for Activators of Parkin Expression: LOPAC Validation Assay (FLuc Reporter) (AID 720573); settings: Cell line, PRKN promoter firefly luciferase reporter, vehicle wells = 0, positive control = 100%; series mostly up to 46.1 µM
How it was run: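 Cells seeded, 24 h; compounds pinned, 7-pt dose response; 24 h at 37 C/5% CO2; volume reduced; FLuc reagent 10 min RT; luminescence read. Normalization: DMSO = 0, positive control = 100%.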

[6] = target: T1, Hexokinase-4 (Homo sapiens) + Glucokinase regulatory protein (Homo sapiens) (UniProt P35557+Q14397); assay: qHTS assay for inhibitors of recombinant human GCK-GKRP interaction: Diaphorase-coupled assay (AID 743205); settings: G6PDH/diaphorase resorufin fluorescence; series mostly up to 57.5 µM
T1 sequence (P35557 whole entry, looked up): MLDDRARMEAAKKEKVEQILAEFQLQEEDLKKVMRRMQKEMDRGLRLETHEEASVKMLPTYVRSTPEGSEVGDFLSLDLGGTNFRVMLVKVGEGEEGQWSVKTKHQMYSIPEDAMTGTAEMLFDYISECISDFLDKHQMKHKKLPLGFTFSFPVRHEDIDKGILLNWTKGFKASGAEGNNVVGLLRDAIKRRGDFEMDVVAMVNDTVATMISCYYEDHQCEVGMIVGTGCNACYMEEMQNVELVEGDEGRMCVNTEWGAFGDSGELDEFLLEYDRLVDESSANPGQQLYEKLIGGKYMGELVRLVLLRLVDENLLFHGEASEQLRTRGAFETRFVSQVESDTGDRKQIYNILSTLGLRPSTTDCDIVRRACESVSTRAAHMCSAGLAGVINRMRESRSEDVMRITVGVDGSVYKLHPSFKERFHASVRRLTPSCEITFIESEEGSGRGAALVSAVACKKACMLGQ
T1 sequence (Q14397 whole entry, looked up): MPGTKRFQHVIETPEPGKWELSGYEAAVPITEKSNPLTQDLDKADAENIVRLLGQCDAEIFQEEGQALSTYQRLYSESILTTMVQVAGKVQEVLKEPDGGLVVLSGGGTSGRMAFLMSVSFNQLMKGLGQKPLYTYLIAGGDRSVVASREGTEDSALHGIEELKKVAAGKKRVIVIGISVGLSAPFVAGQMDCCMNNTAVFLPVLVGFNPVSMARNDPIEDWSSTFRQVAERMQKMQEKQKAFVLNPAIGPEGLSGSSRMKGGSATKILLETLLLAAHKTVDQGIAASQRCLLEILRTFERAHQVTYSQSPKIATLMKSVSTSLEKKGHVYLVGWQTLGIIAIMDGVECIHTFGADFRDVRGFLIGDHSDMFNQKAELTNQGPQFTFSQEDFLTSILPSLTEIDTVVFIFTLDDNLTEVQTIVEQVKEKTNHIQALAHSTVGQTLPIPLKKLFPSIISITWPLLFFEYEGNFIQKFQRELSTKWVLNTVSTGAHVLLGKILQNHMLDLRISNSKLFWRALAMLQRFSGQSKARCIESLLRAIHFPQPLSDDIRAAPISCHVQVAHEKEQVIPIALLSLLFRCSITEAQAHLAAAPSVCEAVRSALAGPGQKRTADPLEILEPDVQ
How it was run: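 25 mM Hepes pH 7.6, 5 mM glucose, 0.4 mM ATP, 4 U/ml G6PDH; 10 nM each GST-GCK/FLAG-GKRP. Kinetic fluorescence read, 1/min × 30 min. Normalized: DMSO ± enzyme = max/min.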

[7] = qHTS assay for small molecule agonists of the antioxidant response element (ARE) signaling pathway measured by Nrf2-dependant transcriptional activity (AID 720636; active = well fitted curve in the direction sought with a large enough effect in the repeat runs; an effect the other way counts as inactive or inconclusive; note: % of control where 0% means no effect); settings: ARE-luc HepG2, Nrf2 luciferase reporter, 16 h; series mostly up to 92.4 µM
How it was run: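 ARE-luc HepG2 cells carrying an Nrf2-responsive luciferase reporter, in medium with 1% dialyzed FBS, exposed to compound for 16 hr at 37 C, 5% CO2. Luminescence read 30 min after ONE-Glo addition.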

[8] = qHTS assay for small molecule antagonists of the retinoid-related orphan receptor gamma (ROR-gamma) signaling pathway - cell viability counter screen (AID 720652; active = well fitted curve in the direction sought with a large enough effect in the repeat runs; an effect the other way counts as inactive or inconclusive;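 note: CHO reporter cells with doxycycline-induced ROR-gamma expression; compound exposure lasted 16 hr before ATP read; % is set by controls: 0 for no effect and ±100 for the full control effect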); settings: RORgamma reporter cell line viability counter screen; series mostly up to 92.2 µM
How it was run: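 Cytotoxicity counter screen: intracellular ATP (CellTiter-Glo luminescence) measured in the doxycycline-induced CHO RORE-luciferase reporter line after 16 hr compound exposure at 37 C, 5% CO2.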

[9] = qHTS assay for small molecule agonists of the antioxidant response element (ARE) signaling pathway measured by Nrf2-dependant transcriptional activity - cell viability counter screen (AID 720653; active = well fitted curve in the direction sought with a large enough effect in the repeat runs; an effect the other way counts as inactive or inconclusive; note: % is set by controls: 0 for no effect and ±100 for the full control effect); settings: ARE-bla HepG2 viability, CellTiter-Glo ATP luminescence, 16 h; hits give low values
How it was run: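 ARE-bla HepG2 cells treated with compounds for 16 h at 37C; this counter screen measures viability as intracellular ATP by CellTiter-Glo luminescence after 30 min at room temperature.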

[10] = target: T1, Hexokinase-4 (Homo sapiens) + Glucokinase regulatory protein (Homo sapiens); assay: qHTS assay for inhibitors of recombinant human GCK-GKRP interaction: ADP-Glo assay (AID 743206); settings: ADP-Glo luminescence, 60 min, 0% = vehicle-only wells with enzyme present; series mostly up to 76.9 µM;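 note: plate controls were DMSO plus enzyme for no effect and no enzyme for full effect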
How it was run: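 Pin-transferred compounds meet a 15 nM GST-GCK/15 nM FLAG-GKRP/2 uM S6P mix (dispense concentrations). ATP is then added to 0.4 mM final with 5 mM glucose, and the reaction runs 60 min at room temperature. ADP is quantified luminescently.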

CCC(C)N(C)C(=O)c1cc2ccccc2c(-c2ccccc2Cl)n1 (stereo not given)
active: Potency [4] 20.6 µM
inactive: outcome [1] | outcome [2] | outcome [3] | outcome [5] | outcome [6]

COc1ccc(-c2ccc3c(N4CCOC[C@H]4C)nc(N4CCOC[C@H]4C)nc3n2)cc1CO
inactive: outcome [1]

c1ccc(-c2nn3c(c2-c2ccnc4cc(OCCN5CCOCC5)ccc24)CCC3)nc1
inactive: outcome [1]

OC(CCN1CCCCC1)(c1ccccc1)C1CC2C=CC1C2 (stereo not given)
inactive: outcome [2] | outcome [3] | Potency [4] | outcome [5] | outcome [6]

Clc1cccc(Cl)c1NC1=NCCN1
inactive: outcome [3] | Potency [4] | outcome [5] | outcome [6]

O=c1[nH]cnc2[nH]ncc12
inactive: outcome [2] | outcome [3] | Potency [4] | outcome [5] | outcome [7] | outcome [8] | max response [9] -4.44% | outcome [6]

O=C1CCC(N2C(=O)c3ccccc3C2=O)C(=O)N1 (stereo not given)
inactive: outcome [2] inactive; inhibitor; fitted 0.0301 uM | outcome [3] | Potency [4] | outcome [5] | outcome [7] | max response [9] 1.28% | outcome [6]

O=C(O)COCCN1CCN(C(c2ccccc2)c2ccc(Cl)cc2)CC1 (stereo not given)
inactive: outcome [3] | Potency [4] | outcome [5] | outcome [6]

O=c1n(CCCN2CCN(c3cccc(Cl)c3)CC2)nc2ccccn12
inactive: outcome [2] | outcome [3] | Potency [4] | outcome [5] | outcome [6]

N=c1nc(N2CCCCC2)cc(N)n1O
inactive: outcome [2] | outcome [3] | Potency [4] | outcome [5] | outcome [6]

O=NN(CCCl)C(=O)NCCCl
inactive: outcome [3] | Potency [4] | outcome [5] | outcome [7] | max response [9] -0.208% | outcome [6] | outcome [10]

Cc1ccccc1C(OCCN(C)C)c1ccccc1 (stereo not given)
inactive: outcome [2] | outcome [3] | Potency [4] | outcome [5] | outcome [7] | max response [9] -8.13% | outcome [6]

CCOC(=O)C1=C[C@]2(CC)CCCN3CCc4c(n1c1ccccc41)[C@@H]32
inactive: outcome [2] | outcome [3] | Potency [4] | outcome [5] | outcome [6]

Nc1nc2c(ncn2COCCO)c(=O)[nH]1
inactive: outcome [2] | outcome [3] | outcome [6]

CN1CCN(CCCN2c3ccccc3Sc3ccc(C(F)(F)F)cc32)CC1
inactive: outcome [2] | outcome [3] | Potency [4] | outcome [5] | outcome [6] | outcome [10]

NCCCC(N)(C(=O)O)C(F)F (stereo not given)
inactive: outcome [2] | outcome [3] | Potency [4] | outcome [5] | outcome [6]

NNCCc1ccccc1
inactive: outcome [2] | outcome [3] | Potency [4] | outcome [5] | outcome [6]

c1ccc([C@H]2CN3CCSC3=N2)cc1
inactive: outcome [2] | outcome [3] | Potency [4] | outcome [5] | outcome [6]

Oc1ccc(C2CNCCc3c2cc(O)c(O)c3Cl)cc1 (stereo not given)
inactive: outcome [6]

NC[C@H](O)c1ccc(O)c(O)c1
inactive: outcome [2] | outcome [7] | max response [9] -7.71% | outcome [6]

CCN(CC)CCCC(C)Nc1ccnc2cc(Cl)ccc12 (stereo not given)
inactive: outcome [2] | outcome [3] | Potency [4] | outcome [5] | outcome [6] | outcome [10]

CCCCNc1cc(C(=O)O)cc(S(N)(=O)=O)c1Oc1ccccc1
inactive: outcome [2] | outcome [3] | Potency [4] | outcome [5] | outcome [6] | outcome [10]

Cn1cnc([N+](=O)[O-])c1Sc1ncnc2nc[nH]c12
inactive: outcome [3] | Potency [4] | outcome [5] | outcome [7] | outcome [8] | outcome [6]

NCCc1ccc(O)c(O)c1
inactive: outcome [3] | Potency [4] | outcome [5] | outcome [6]

CC(C[N+](C)(C)C)OC(N)=O (stereo not given)
inactive: outcome [2] | outcome [3] | Potency [4] | outcome [5] | outcome [6]

NS(=O)(=O)c1cc2c(cc1Cl)NC=NS2(=O)=O
inactive: outcome [3] | Potency [4] | outcome [5] | outcome [7] | outcome [8] | max response [9] -14.4% | outcome [6]

CCCC(CCC)C(=O)O
inactive: outcome [2] | outcome [3] | outcome [7] | outcome [8] | max response [9] -3.17% and -14.3% and -4.27%

Cc1cnc(NC(=O)C2=C(O)c3ccccc3S(=O)(=O)N2C)s1
inactive: outcome [2] | outcome [3] | outcome [5] | outcome [6] | outcome [10]

N[C@@H]1CONC1=O
inactive: outcome [2] | outcome [6] | outcome [10]

CCOC(=O)N1CCC(=C2c3ccc(Cl)cc3CCc3cccnc32)CC1
inactive: outcome [3] | Potency [4] | outcome [5] | outcome [6]

C1COC(NC(C2CC2)C2CC2)=N1
inactive: outcome [3] | Potency [4] | outcome [5] | outcome [6]

Cc1ccc(N(CC2=NCCN2)c2cccc(O)c2)cc1
inactive: outcome [3] | Potency [4] | outcome [5] | outcome [6]

CC(C)NCC(O)COc1ccc(COCCOC(C)C)cc1 (stereo not given)
inactive: outcome [2] inactive; inhibitor; fitted 0.3793 uM | outcome [3] | Potency [4] | outcome [5] | outcome [6]

Cc1cn[nH]c1
inactive: outcome [2] | outcome [3] | Potency [4] | outcome [5] | outcome [6]

Cc1[nH]c(=O)c(C#N)cc1-c1ccncc1
inactive: outcome [2] inactive; inhibitor; fitted 5.3582 uM | outcome [3] | Potency [4] | outcome [5] | outcome [7] | max response [9] 11.3% | outcome [6]

CCn1cc(C(=O)O)c(=O)c2cc(F)c(N3CCNC(C)C3)c(F)c21 (stereo not given)
inactive: outcome [2] | outcome [3] | Potency [4] | outcome [5] | outcome [6]

NC(=O)c1cnccn1
inactive: outcome [2] | outcome [3] | Potency [4] | outcome [5] | outcome [7] | outcome [8] | max response [9] 6.82% and 7.56% | outcome [6]

Nc1ccc(S(=O)(=O)Nc2ccnn2-c2ccccc2)cc1
inactive: outcome [2] | outcome [3] | Potency [4] | outcome [5] | outcome [6]

CNC[C@H](O)c1cccc(O)c1
inactive: outcome [2] | outcome [3] | Potency [4] | outcome [5] | outcome [7] | max response [9] -6.42% | outcome [6]

O=C1CCc2cc(OCCCCc3nnnn3C3CCCCC3)ccc2N1
inactive: outcome [2] | outcome [3] | Potency [4] | outcome [5] | outcome [6]
